Screens as filed in PubChem.
Sampled rows, rich in hits. Any-hit rate of the full collection: about 3.8%.
HT1080-NT tox: qHTS for induction of synthetic lethality in tumor cells producing 2HG: qHTS for the HT-1080-NT fibrosarcoma cell line. 360,000 compounds, 1.6% hits. HT-1080-NT fibrosarcoma viability, CellTiter-Glo ATP luminescence, 48 h. Potency, µM (doses to about 46.1 µM), for the others: at the top dose activity, negative = less viability, hits mostly cytotoxic;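 also: NT is the 2HG producing partner of a matched IDH1 knockdown line; 0% = DMSO-treated cells and -100% = media-only wells without cells; nearly all actives have a fitted effect of over 55% in size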
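Fibrosarcoma NT cells, 750 per well in 5% FBS RPMI, were exposed to compound for 48 hours. Viability: CellTiter-Glo luminescence.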
HepG2 viability: qHTS for Inhibitors of TGF-b: Cytotox Counterscreen; 410,000 compounds, 0.76% hits; AID 588856, 2011; Potency, µM (titrated, usually from 46.1 µM), for the others: top-dose activity change, negative = cytotoxicity, hits mostly cytotoxic; HepG2 CAGA-GFP viability, ATP luminescence, 18 h
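CellTiter-Glo luminescence gave cytotoxicity after 18 hours at 37 degrees C. The cells were HepG2 CAGA-GFP in 1% FBS DMEM, stimulated with 500 pg/mL TGF-beta after compound addition. %Activity was normalised to no-cell wells (complete cell-killing) and DMSO (no toxicity), and curves were fitted and classified.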
TGFb inhibitor: qHTS for Inhibitors of TGF-b; 410,000 compounds, 1.2% hits; HepG2 CAGA-GFP TGF-b/SMAD3 reporter, GFP fluorescence, 18 h; TGF-beta stimulated, 500 pg/mL final; Potency, µM (highest dose often 46.1 µM), for inactives: at the highest dose activity, negative = inhibition, usual class: inhibitors; also: % is scaled to controls: 0 for no effect and ±100 for the full control effect; nearly all actives have a fitted effect of over 65% in size
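Inhibition was scored as loss of TGF-beta-induced (500 pg/mL final, 18 hours, 37 degrees C) GFP in HEPG2 cells carrying a CAGA-GFP reporter, in DMEM with 1% FBS. Well GFP was summed per cell; Activity was normalised to unstimulated and stimulated DMSO wells, then concentration-response fitting.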
S2 tox: Viability Counterscreen for Primary qHTS for Inhibitors of ATXN expression; S2 cells (HEK-293 line with an ATXN2-luciferase reporter) viability, CellTiter-Fluor protease fluorescence, 24 h; 400,000 compounds, 0.49% hits; Potency, µM (titrated, usually from 56.7 µM), usual class: cytotoxic; also: nearly all actives have a fitted effect of over 40% in size
HT1080 IDH1KD tx: qHTS for induction of synthetic lethality in tumor cells producing 2HG: qHTS for the HT-1080-IDH1KD cell line. HT-1080 IDH1 knockdown viability, ATP luminescence, 48 h. Potency, µM (highest dose often 46.1 µM), inactives show at the highest dose activity, negative = toxicity, usual class: cytotoxic. 360,000 compounds, 2% hits. AID 686971, 2013;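 also: 0% = DMSO wells and -100% = cell-free medium wells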
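Using the IDH1-knockdown HT-1080 line run in the same batch and compound series as the NT line, viability after 48 h at 37 °C was determined by CellTiter-Glo luminescence and expressed as % activity.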
ATXN2 expr inh: Primary qHTS for Inhibitors of ATXN expression | 360,000 compounds, 0.72% hits | HEK-293 ATXN2-luciferase reporter, luminescence, 24 h | Potency, µM (series often up to 57 µM), for the others: top-dose activity change, negative = inhibition, hits mostly inhibitors; also: % is scaled to controls: 0 for no effect and ±100 for the full control effect; nearly all actives have a fitted effect of over 55% in size
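ATXN2-luciferase reporter cells (luciferase flanked by upstream and downstream ATXN2 gene portions) were treated 24 h at 37 °C with compounds at up to 57 uM. SteadyGlo luminescence gave expression; GF-AFC fluorescence gave viability.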
* marks the source's active call; other numbers are inactive results; i = inactive; ? = inconclusive; · = not tested or not shown; [ ] = another dose, or the depositor's remark. Calls follow the shape of the dose curve; as a rule, active = well fitted curve in the direction sought with a large enough effect; inconclusive = small, poorly fitted or top-dose-only effect, or another doubt; inactive = no such curve, though single readings can be large; an effect the other way counts as inactive or inconclusive. Potency is read from the fitted curve at half-maximal effect.

SMILES	HT1080-NT tox	HepG2 viability	TGFb inhibitor	S2 tox	HT1080 IDH1KD tx	ATXN2 expr inh
CCOC(=O)c1ccc(N2C(=O)c3n[nH]c(C)c3C2c2ccc(OC)cc2)cc1 (stereo not drawn)	?	-26%	3%	i	?	-1%
CCc1c(-c2cccc(OC)c2)ncn1Cc1cccc(-c2ccccc2)c1	7.3µM*	·	·	·	?	·
O=C(N/N=C/c1ccccc1O)c1cccc(C(F)(F)F)c1	?	-52%	?	?	2.6µM*	3.2µM*
O=C(NCCc1ccc(Cl)cc1)c1ccc(CS(=O)(=O)Cc2ccccc2F)o1	·	1%	-28%	20µM*	·	?
CCCC(O)(c1ccccc1)C(CN1CCOCC1)c1ccccc1 (stereo not drawn)	6%	-1%	0%	i	12%	-4%
COc1ccc(Nc2nnc(-c3ccc(C)c(S(=O)(=O)NCc4nc5ccccc5[nH]4)c3)c3ccccc23)cc1	·	35%	7.9µM*	?	·	?
CC1CC(C)CN(c2ccc([N+](=O)[O-])nc2)C1 (stereo not drawn)	5%	-24%	-7%	12µM*	19%	-3%
CCOc1ccc(S(=O)(=O)Nc2cc(Cl)ccc2O)cc1	?	-38%	?	i	23µM*	-18%
CCOC(=O)c1cnc2c(ccc3ccccc32)c1NCCCN(C)C	?	-38%	?	i	21µM*	-3%
Cc1cc(C(=O)NNc2c(Cl)cccc2Cl)no1	-3%	9%	2%	·	7%	·
Cc1ccc(C(=O)N(CCCN(C)C)c2nc3ccc(Cl)cc3s2)cc1C	23µM*	22µM*	?	?	23µM*	?
CCCC(=O)Nc1nc(C)c(-c2csc(Nc3cc(OC)ccc3OC)n2)s1	-9%	-9%	1%	i	-25%	-21%
Oc1ccc(N=Cc2ccc(-c3cccs3)s2)cc1	-28%[9.24 µM]	7.9µM*	11µM*	i	10µM*	?
COc1cccc(C(=O)Oc2c(CN3CCOCC3)cc(Cl)c3cccnc23)c1	?	-55%	?	?	12µM*	10µM*
CCC(=O)Nc1c(C#N)c2nc3ccccc3nc2n1-c1ccc(C)cc1	2%	-18%	-23%	·	-1%	-10%
COc1ccc(OC)c(-c2csc(-c3c(N)c(C(=O)c4ccc(Cl)cc4)n4ccccc34)n2)c1	·	3%	-1%	i	·	0%
O=C(c1ccco1)N1CCN(c2c(-c3ccccc3)c3cc(Cl)ccc3[nH]c2=O)CC1	?	18µM*	?	·	?	?
COc1ccc(C(=O)N/N=C(\c2ccccc2)c2ccccn2)cc1	?	-7%	?	10µM*	?	3.2µM*
CCOC(=O)CC(NC(=O)CCc1c(C)nc2c(-c3ccccc3)c(C)nn2c1C)c1ccc(OC(C)C)cc1 (stereo not drawn)	·	-35%	16µM*	·	·	?
COc1ccc(N2CCN(C(c3ccccc3)c3sc4nc(-c5ccco5)nn4c3O)CC2)cc1 (stereo not drawn)	·	-14%	-25%	·	·	·
Cc1nnc(SCC(=O)NC(=O)Nc2ccc3c(c2)OCCO3)s1	9%	-28%	-13%	i	10%	24%
Cc1[nH]c2ccccc2c1C(=O)CN1CCN(C/C=C/c2ccccc2)CC1	23µM*	-11%	-6%	i	?	-26%
O=C1/C(=C/c2cccnc2)SC(=S)N1C1CCS(=O)(=O)C1 (stereo not drawn)	-24%	-33%	-10%	i	18µM*	-8%
COC(=O)c1ccc(C)c(NS(=O)(=O)c2ccc3c(c2)OCCO3)c1	0.5µM*	-7%	-20%	i	0.71µM*	1%
CCSS(=O)(=O)c1cccc2cccnc12	33µM*	-147%	?	i	?	?
SMILES	HT1080-NT tox	HepG2 viability	TGFb inhibitor	S2 tox	HT1080 IDH1KD tx	ATXN2 expr inh
CCOC(=O)C(=NC(C)CC)NNc1ccc(Br)cc1 (stereo not drawn)	16µM*	-15%	-3%	i	?	-30%
CCOC(=O)c1nc(S(C)(=O)=O)ncc1Cl	8.9µM*	11µM*	?	·	6.3µM*	?
O=C(NC1CCCCC1)C(c1cccnc1)N(C(=O)CCl)c1ccccc1Cl (stereo not drawn)	10µM*	2%	-26%	i	16µM*	-29%
CCOc1cc(C2Nc3ccccc3C(=O)N2Cc2ccco2)ccc1O (stereo not drawn)	·	-12%	3%	·	·	·
COc1ccc(CCn2c3c(c(=O)[nH]c2=S)CN(CC(C)C)CN3)cc1OC	2%	·	·	·	17%	·
CCCOc1ncnc2c1[nH]c1ccc(OC)cc12	-18%	122%	0%	i	-10%	·
COc1ccc(-c2coc3c(C(=O)NCc4ccco4)cccc23)c(C)c1	18µM*	-7%	?	?	?	?
O=[N+]([O-])/C=C/c1cn(Cc2ccc(Cl)cc2)c2ccccc12	16µM*	3.5µM*	-41%	?	-18%	?
CCN1CCCC1CNC(=O)c1cnn(-c2nccc(-c3ccccc3OC)n2)c1-c1ccco1 (stereo not drawn)	·	·	·	i	·	·
CC1=CC(C)(C)Nc2ccc(OC(=O)CN3C(=O)c4cccc5cccc(c45)C3=O)cc21	0%	-19%	-4%	i	-15%	?
C=CCN1C[C@H](C(=O)N(CCCN(C)C)C(=O)NCC)C[C@@H]2c3cccc4[nH]cc(c34)C[C@H]21	·	·	·	?	·	-7%
COc1ccc(Nc2nc(N)nc(CCl)n2)cc1	1.5µM*	-49%	0%	?	23µM*	·
Nc1c(Br)cc(Br)c2cccnc12	·	8%	0%	·	·	·
Cc1cnc(Nc2cccc(CN3CCOCC3)c2)nc1Nc1cccc(S(=O)(=O)NC(C)(C)C)c1	·	·	·	·	·	8%
Cc1cc(Nc2cccc(F)c2)nc(-c2ccccc2O)n1	?	11µM*	?	i	?	-19%
Nc1ccccc1NC(=O)c1ccc(CNc2nccc(-c3cccnc3)n2)cc1	·	·	·	·	·	69%
COC(=O)c1c(NC(=O)COc2ccc(OC)cc2)sc2c1CCC(C)C2 (stereo not drawn)	·	-100%	13µM*	?	·	?
COc1ccc(-c2cc(-c3cc(C)ccc3O)[nH]n2)cc1	3.7µM*	-44%	?	?	?	61%
